Hit rate of the full screen: of about 16,000 compounds, about 5,100 (32%) were called active. Not shown: some 25% with an inconclusive outcome. The list shows a part of the results. Values without a mark were called inactive. Calls follow the shape of the dose curve; as a rule, active = well fitted curve in the direction sought with a large enough effect; inconclusive = small, poorly fitted or top-dose-only effect, or effect the other way; inactive = no such curve, though single readings can be large or run the other way.

Experimental findings from PubChem BioAssay AID1851 (National Center for Advancing Translational Sciences (NCATS), 2009) are described below.
% is scaled to controls: 0 for no effect and ±100 for the full control effect.

The test deals with Cytochrome P450 3A4 (Homo sapiens) (UniProt P08684). Put plainly: Cytochrome panel assay with activity outcomes. The following applies: recombinant CYP, pro-luciferin dealkylation, luminescence, p450-cyp3a4; series mostly up to 57.1 µM.
Cytochrome P450 3A4 (Homo sapiens), sequence (P08684 whole entry, looked up): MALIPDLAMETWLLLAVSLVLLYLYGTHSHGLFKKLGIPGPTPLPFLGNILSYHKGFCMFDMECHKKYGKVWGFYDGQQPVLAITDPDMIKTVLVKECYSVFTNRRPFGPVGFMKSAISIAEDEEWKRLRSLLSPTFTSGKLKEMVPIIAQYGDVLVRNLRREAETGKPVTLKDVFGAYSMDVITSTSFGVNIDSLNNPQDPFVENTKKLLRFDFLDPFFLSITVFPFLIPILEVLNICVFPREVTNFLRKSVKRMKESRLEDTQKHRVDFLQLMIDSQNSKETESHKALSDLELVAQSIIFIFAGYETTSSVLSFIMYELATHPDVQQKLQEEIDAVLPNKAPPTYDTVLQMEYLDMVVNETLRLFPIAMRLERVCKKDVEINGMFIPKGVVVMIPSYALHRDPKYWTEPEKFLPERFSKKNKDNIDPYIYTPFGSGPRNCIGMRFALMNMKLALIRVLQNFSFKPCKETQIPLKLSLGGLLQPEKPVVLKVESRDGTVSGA
Broadly, the AC50 is the concentration at which the activity in the assay is half-maximal. `CCC/C=C(\CCC)C(NC(=O)c1ccc(C(F)(F)F)cc1)c1ccccc1` (stereo not drawn): the AC50 was 15.8 µM (active).
The same measure, in the same setting: with `CCOc1ccccc1NC(=O)CN1CCC(NC(=O)c2ccccc2)CC1` the entry was “inactive”.
Consider `NS(=O)(=O)c1cc(C(=O)O)cc(N2CCCC2)c1Oc1ccccc1`, for which the AC50 entry was “inactive”.
As for `Cc1ccc(S(=O)(=O)Oc2cc(S(=O)(=O)O)cc3cc(S(=O)(=O)O)cc(N)c23)cc1`, the activity, negative = inhibition was 0.193% [at 11.4 µM].
`O=C(Nc1ccc2c(c1)Cc1ccccc1-2)[C@@H]1[C@H](C(=O)O)[C@]2(Cl)C(Cl)=C(Cl)[C@@]1(Cl)C2(Cl)Cl`: the activity, negative = inhibition is -22% [at 11.4 µM].
Turning to `Cc1nn(C)cc1C(C(=O)NC1CCCCC1)N(C(=O)Cc1cccs1)c1ccc(C(C)C)cc1` (stereo not drawn), the AC50 is 2.51 µM (active).
The same measure, in the same setting: with `C[C@H](CCC(=O)NCC(=O)O)[C@H]1CC[C@H]2[C@H]3[C@@H](C[C@@H](O)[C@]12C)[C@]1(C)CC[C@H](O)C[C@@H]1C[C@@H]3O` the entry was “inactive”.
Regarding `OC[C@@H](O)CNc1ncnc2ccccc12`, the activity, negative = inhibition was 3.9% [at 11.4 µM].
`O=C(O)[C@H](Cc1ccc(O)c([N+](=O)[O-])c1)N1C(=O)c2ccccc2C1=O`: the activity, negative = inhibition was 6.92% [at 11.4 µM].
As to `CCc1cc2c(=O)n(-c3ccccc3)c(=S)[nH]c2s1`, the AC50 result was “inactive”.
On to `COc1cc2ccc(=O)oc2cc1O`, for which the activity, negative = inhibition was -6.97% [at 25.6 µM].
In the case of `O=C(NC1CCCCC1)C(Cc1ccccc1)N1C(=O)C2C3CCC(C3)C2C1=O` (stereo not drawn), the AC50 was 8.91 µM (active).
As to `CN(C)C(=O)c1ccc(-c2cncnc2NCc2cccnc2)cc1`, the AC50 is 5.01 µM (active).
The same measure, in the same setting: with `CC(C)CCNC(=O)Cc1ccccc1[N+](=O)[O-]` the entry was “inactive”; with `CN1C(C(=O)Nc2ccccn2)=C(O)c2sccc2S1(=O)=O`, “inactive”; with `O=C(Oc1ccccc1)N1CCC[C@@]2(CCN(c3ccccn3)C2)C1`, 10 µM (active).
Still for that read-out and setting: under `CCOc1ccc(N(CC(=O)NCc2ccc(OC)cc2)S(=O)(=O)c2c(C)noc2C)cc1` stands 0.631 µM (active).
As to `O=C(NC(=S)Nc1nc(-c2ccc(Br)cc2)cs1)c1cccnc1`, the activity, negative = inhibition is -14.3% [at 2.29 µM].
On to `CCCN[C@@H](C)C(=O)Nc1ccccc1C`, for which the AC50 entry is “inactive”.
On to `CCCc1nc(SCC(=O)NNC(=O)C2CCCCC2)c2ccccc2n1`, for which the AC50 was 3.55 µM (active).
Take `COc1cc(/C=C\C(=O)N2CCC=CC2=O)cc(OC)c1OC`: the activity, negative = inhibition is -8.08% [at 25.6 µM].
Same read-out and setting: with `CCOC(=O)Nc1nc(-c2ccccc2)c(C)s1` the figure was -11.6% [at 11.4 µM].
`O=C(O)CC[C@@H](NC(=O)c1ccccc1C(=O)O)C(=O)O`: the AC50 result was “inactive”.
On to `c1csc(CNc2ncnc3ccc(-c4ccoc4)cc23)c1`, for which the AC50 was 7.94 µM (active).
The same measure, in the same setting: under `O=C(Nc1cnc2ccccc2c1)c1cccc(-n2cnnn2)c1` stands “inactive”; under `COc1ccccc1CNc1ncnc2ccc(-c3ccc(N(C)C)cc3)cc12`, 2 µM (active); under `NC(=NCc1ccccc1)NC(=O)c1nc(Cl)c(N)nc1N`, “inactive”.
Take `CC[C@@H]1OC(=O)[C@H](C)[C@H](O[C@@H]2C[C@](C)(OC)[C@H](O)[C@H](C)O2)[C@H](C)[C@H](O[C@@H]2O[C@@H](C)C[C@@H](N(C)C)[C@@H]2O)[C@](C)(O)C[C@H](C)[C@@H]2N[C@H](COCCOC)O[C@H]([C@@H]2C)[C@]1(C)O`: the AC50 entry was “inactive”.
Same read-out and setting: with `Cc1ccc(-n2c(=O)c3sccc3n(CC(=O)NCc3ccco3)c2=O)cc1F` the entry was “inactive”.
Regarding `CN1CCN(c2ncc3ncc(=O)n(CCC#N)c3n2)CC1`, the AC50 entry was “inactive”.
On the same count and under the same terms, with `COc1ccc(Oc2ncc3nc(C)c(=O)n(C[C@H]4CCCO4)c3n2)cc1` the figure was 3.98 µM (active); with `CCOC(=O)C1=C(N)n2c(s/c(=C/c3ccccc3)c2=O)=C(C(=O)OCC)C1c1ccccc1` (stereo not drawn), “inactive”; with `COc1ccc(OC)c(C2C(C(=O)Nc3nc4ccccc4s3)=C(C)NC3=C2C(=O)CCC3)c1` (stereo not drawn), 2.24 µM (active).
Still for that read-out and setting: with `COC(=O)C1C(O)=C(C=NCc2ccccc2)C(=O)CC1(C)C` (stereo not drawn) the entry was “inactive”.
For `CC(C)Cn1c(=O)n(C)c(=O)c2[nH]cnc21`, the AC50 was 3.98 µM (active).
As to `Fc1ccc(Nc2ccnc(-c3ccc4c(c3)OCO4)n2)cc1`, the AC50 is 2 µM (active).
Consider `CCOc1cc(/C=C2/NC(=O)N(CC(=O)Nc3cccc(C)c3)C2=O)ccc1OC`, for which the AC50 was 1.78 µM (active).
On the same count and under the same terms, with `COc1cc(NC(=O)c2c(F)cccc2F)nc(OC)n1` the entry was “inactive”.
As to `CCOc1ccc2[nH]c(=O)c(CN(CCc3ccccc3)C(=O)N3CCCC3)cc2c1`, the AC50 is 3.55 µM (active).
Same read-out and setting: with `COc1ccccc1NC(=S)NNC(=O)c1c(Cl)c(C)nn1C` the figure was 15.8 µM (active).
Same read-out and setting: under `O=C(Cc1ccccc1)N/N=C/c1ccccc1OCc1ccc(Cl)cc1` stands 15.8 µM (active); under `COc1cccc(-c2cc(NCc3cnc(C)cn3)ncn2)c1`, 25.1 µM (active).
The same measure, in the same setting: under `COCC(=O)Nc1ccc(-c2cn3cccnc3n2)cc1` stands “inactive”; under `COc1ccc2cc(C)c3nnc(SCC(=O)Nc4nc(-c5ccccc5)cs4)n3c2c1`, 2.24 µM (active).
Take `Cc1cc(C)c2c(SCc3ccc(Cl)cc3Cl)nc(N)nc2n1`: the activity, negative = inhibition is 19.4% [at 11.4 µM].
Regarding `O=C(N[C@@H](c1ccccc1)[C@@H]1C[C@H]1C(=O)NCc1ccccn1)OCc1ccccc1`, the half-maximal activity concentration (AC50) is 6.31 µM (active).
Take `O=C(O)[C@@H]1CCCN1`: the activity, negative = inhibition was -4.77% [at 11.4 µM].
On the same count and under the same terms, under `CCCC(=O)n1nc(-c2cccnc2)nc1N` stands 0.62% [at 2.29 µM]; under `CSc1nsc(SC)c1NC(=O)OCC1CCCO1` (stereo not drawn), -5.42% [at 11.4 µM].
For `CCc1ccc(CSc2nccn2-c2ccccc2)cc1`, the AC50 was 14.1 µM (active).
The same measure, in the same setting: with `CN(C)CCNC(=O)Cn1nc(-c2ccc(Cl)cc2)ccc1=O` the entry was “inactive”; with `COCC(=O)N1CCC2(CCCN(Cc3ccccc3OC)C2)CC1`, “inactive”; with `Cn1c(/C(C#N)=C(\O)c2ccc(S(=O)(=O)N3CCCCC3)cc2)nc2ccccc21`, 14.1 µM (active).
For the molecule `Cn1cccc1/C=N/NC(=O)c1sc2ccccc2c1Cl`, the AC50 was 8.91 µM (active).
Same read-out and setting: under `O=C1OCCC1Sc1nnnn1-c1ccccc1` (stereo not drawn) stands “inactive”; under `CN(C)CCNc1oc(COc2ccc(Cl)cc2Cl)nc1C#N`, “inactive”; under `CC1(C)CO[C@H](CC(=O)O)CN1`, “inactive”.
The same measure, in the same setting: under `COc1ccc(OC)c2[nH]c(=O)c(CCNC(=O)COc3ccccc3)cc12` stands 10 µM (active).
For `O=C(Nc1ccc(C(=O)Nc2ccc(C(=O)Nc3ccc(S(=O)(=O)O)c4cc(S(=O)(=O)O)cc(S(=O)(=O)O)c34)cc2)cc1)Nc1ccc(C(=O)Nc2ccc(C(=O)Nc3ccc(S(=O)(=O)O)c4cc(S(=O)(=O)O)cc(S(=O)(=O)O)c34)cc2)cc1`, the AC50 result was “inactive”.
Same read-out and setting: under `O=C(NCc1cccnc1)C1COc2ccccc2O1` (stereo not drawn) stands 5.01 µM (active).
Same read-out and setting: with `CC(=O)N(C[C@@H](C)C(=O)O)c1c(I)cc(I)c(N)c1I` the entry was “inactive”.
Turning to `O=S(=O)(c1ccccc1S(=O)(=O)N1CCCCC1)N1CCCCC1`, the AC50 was 8.91 µM (active).
For the molecule `CCCCCn1c(=O)c(C(=O)c2ccccc2)nc2ccccc21`, the activity, negative = inhibition is -5.99% [at 2.29 µM].
As to `CCOC(=O)C(CC)(CC)C(=O)/C=C/c1ccc(Br)cc1`, the AC50 entry is “inactive”.
As for `Cc1ccc(S(=O)(=O)N2CCC(C(=O)O)(c3ccccc3)CC2)cc1`, the activity, negative = inhibition is 12.2% [at 11.4 µM].
Still for that read-out and setting: with `COc1ccc(S(=O)(=O)N2CCCCCC2)cc1N(C)S(=O)(=O)c1ccc(Cl)cc1` the figure was -26.2% [at 2.29 µM].
Turning to `Cc1nc(SCC(=O)Nc2ccc(N3CCOCC3)cc2)nc(C)c1C`, the AC50 is 14.1 µM (active).
Turning to `c1ccc(CCc2cccnc2)nc1`, the activity, negative = inhibition was -27.8% [at 11.4 µM].
As for `CC1(C)CCCN(C(=O)c2coc(=O)c(Br)c2)C1`, the AC50 entry is “inactive”.
Same read-out and setting: with `O=C(CN1CCCCC1)Nc1nnc(-c2ccc([N+](=O)[O-])cc2)s1` the figure was 7.94 µM (active).
In the case of `ClC(Cl)(Cl)C(N1CCN(c2ccccc2)CC1)N1CCN(c2ccccc2)CC1`, the activity, negative = inhibition is -3.89% [at 11.4 µM].
Consider `C=CCSc1nc(NC)c2sccc2n1`, for which the AC50 was 25.1 µM (active).
On the same count and under the same terms, with `Clc1ccc(Sc2ccc(/C=N/n3cnnc3)o2)cc1` the figure was 1.12 µM (active); with `CNc1ncncc1-c1ccc(C(=O)N(C)C)cc1`, 5.01 µM (active); with `CC(C)[C@H]1C(=O)C(C(N)=O)=C(O)[C@]2(O)C(=O)C3=C(O)c4c(O)ccc(N(C)C)c4C[C@H]3C[C@@H]12`, “inactive”.
For `CCn1c(C)c(C)c2cc(C(=O)Nc3cccc(Cl)c3)ccc21`, the activity, negative = inhibition is 10.3% [at 2.29 µM].
As to `CC1CCCC(NC(=O)CCn2c(=O)oc3ccccc32)C1C` (stereo not drawn), the AC50 was 14.1 µM (active).
Still for that read-out and setting: with `COc1ccc(C2C(C#N)=C(N)OC3=C2C(=O)CC(C)(C)C3)c([N+](=O)[O-])c1OC` (stereo not drawn) the figure was 5.01 µM (active).
Regarding `COc1cc2c(cc1OC)C(c1ccc(N)cc1)=NNC(=O)C2`, the AC50 was 12.6 µM (active).
On the same count and under the same terms, under `Cc1cc(N)n(-c2ccccc2)n1` stands “inactive”; under `Cc1cc(/C=C(/C#N)C(=O)Nc2ccccc2)c(C)n1-c1cccnc1`, “inactive”.
The same measure, in the same setting: with `CC(C)OCCCn1c(=S)[nH]c2ncccc2c1=O` the entry was “inactive”; with `CN1CCc2ccccc2[C@@H]1Cc1ccccc1NC(=O)c1sc2ccccc2c1Cl`, 1.58 µM (active).
For the molecule `C[C@@H](CSC(=N)N)C(N)=O`, the activity, negative = inhibition is -8.21% [at 11.4 µM].
On the same count and under the same terms, with `CCCn1cnc2c(SCC(=O)O)nc(N)nc21` the figure was -4.33% [at 11.4 µM].
In the case of `Cn1cc(C(=O)OCC2CCN(CCNS(C)(=O)=O)CC2)c2ccccc21`, the AC50 entry was “inactive”.
Still for that read-out and setting: under `O=C(NCc1ccccc1)c1onc(CSc2ccc(F)cc2)c1C(=O)NCCCN1CCOCC1` stands 2.51 µM (active); under `CCNc1nc(Oc2c(Cl)cccc2Cl)cc(C(F)(F)F)n1`, “inactive”.
In the case of `C[N+]1(CCCC[N+]2(C)CCCCCCC2)CCCCCCC1`, the activity, negative = inhibition is 6.39% [at 11.4 µM].
The same measure, in the same setting: with `CC(C)(C)c1ccc(O)c(CN(Cc2cc(C(C)(C)C)ccc2O)C2CCCCC2)c1` the figure was -3.22% [at 11.4 µM].
The same measure, in the same setting: with `COc1ccc(CC(NC(C)=O)C(=O)NC2CCN(C(=O)Nc3ccc(Cl)cc3)CC2)cc1OC` (stereo not drawn) the figure was -6.41% [at 2.29 µM].
Take `COc1ccc(Br)cc1/C=C/C(=O)Nc1c(C)cccc1C`: the AC50 was 4.47 µM (active).
Still for that read-out and setting: with `CC1(C)Oc2ccc(C#N)cc2[C@H](N2CCCC2=O)[C@H]1O` the entry was “inactive”; with `COc1ccccc1CNc1ncnc2ccc(-c3ccccc3CN(C)C)cc12`, 12.6 µM (active); with `Cc1c(NC(=O)C2CCN(S(=O)(=O)c3ccc(Cl)cc3)CC2)c(=O)n(-c2ccccc2)n1C`, 7.94 µM (active).
Same read-out and setting: with `O=[N+]([O-])c1cccnc1N1CCCCC1` the entry was “inactive”.
As for `CCN1C(=O)[C@@H]2[C@H]3C(=CC[C@@H]2C1=O)C1(OCCCO1)[C@H]1O[C@@H]1[C@H]3O`, the activity, negative = inhibition was -21.4% [at 11.4 µM].
In the case of `Cc1n[nH]c(=O)[nH]c1=O`, the activity, negative = inhibition is -9.3% [at 25.6 µM].
